# Measured values as given in PubChem BioAssay.
# Calls of active or inactive are those of the source. The rule behind the calls is not given here.
# Biological target: Pantothenate synthetase (Mycobacterium tuberculosis (strain ATCC 25618 / H37Rv)) (UniProt P9WIL5)
# Assay: Coupled enzyme confirmation of inhibitors against recombinant Mtb PanC (AID 375);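 note: 0% = full reaction with vehicle and 100% = no enzyme background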
# Details: coupled enzyme assay; at 10 µM, active compounds read high
# Sequence of Pantothenate synthetase (Mycobacterium tuberculosis (strain ATCC 25618 / H37Rv)) (P9WIL5 whole entry, looked up): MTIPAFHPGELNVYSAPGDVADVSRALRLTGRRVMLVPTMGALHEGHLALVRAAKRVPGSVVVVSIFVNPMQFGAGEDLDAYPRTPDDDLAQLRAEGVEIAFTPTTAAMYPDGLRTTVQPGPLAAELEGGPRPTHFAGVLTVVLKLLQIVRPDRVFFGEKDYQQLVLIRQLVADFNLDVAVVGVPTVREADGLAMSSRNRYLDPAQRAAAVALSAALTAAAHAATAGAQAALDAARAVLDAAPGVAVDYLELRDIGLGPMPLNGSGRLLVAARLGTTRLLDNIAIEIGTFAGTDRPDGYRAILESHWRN
row,Compound,inhibition
1,O=C(CSCc1ccccn1)Nc1ccccc1,0% (inactive)
2,CN(C)c1ccc(C=NCC2(O)CCOC(C)(C)C2)cc1 (configuration not stated),3% (inactive)
3,COc1ccc2[nH]c(=O)c(CN(C(=O)c3ccncc3)C(C)C)cc2c1,0% (inactive)
4,CCOC(=O)C(C)On1c(SC(C)C(=O)OCC)nc2ccccc2c1=O (configuration not stated),0% (inactive)
5,COc1ccc(CCNC(=O)CSc2nnc(CNc3ccc(Cl)cc3)o2)cc1OC,0% (inactive)
6,Nc1nnc(-c2ccccc2)c(-c2ccccc2)n1,0% (inactive)
7,CCN(Cc1nc2ccccc2c(=O)[nH]1)Cc1cc(=O)oc2cc(C)c(C)cc12,0% (inactive)
8,Cc1cc(Nc2ccc(C(=O)O)cc2)n2nc(C)nc2n1,7% (inactive)
9,O=C(Nc1ccccc1)c1ccc(NCC2CCCO2)c(S(=O)(=O)N2CCOCC2)c1 (configuration not stated),0% (inactive)
10,NC(=O)N1c2ccccc2C=Cc2ccccc21,0% (inactive)
11,CCOC(=O)/C(C#N)=C(/C)c1ccc(OC)cc1,0% (inactive)
12,Cc1ccc2nc(-c3ccccn3)cc(C(=O)N3CCN(c4ncccn4)CC3)c2c1,3% (inactive)
13,Cc1ccc(-c2cc(C(=O)O)n[nH]2)o1,0% (inactive)
14,CC1(C)Cc2c(c(=S)nc(-c3ccccc3)n2CCO)CO1,9% (inactive)
15,CC1CN(C(=O)CSc2nnc(-c3ccc(Cl)cc3)n2C)CC(C)O1 (configuration not stated),0% (inactive)
16,COc1ccc2c(c1OC)C(=O)O[C@@H]2[C@H]1c2c(cc3c(c2OC)OCO3)CCN1C,0% (inactive)
17,Cn1c2c(c(=O)n(C)c1=O)C(CC(=O)Nc1ccccc1)C(=O)N2 (configuration not stated),7% (inactive)
